High-throughput results as filed in PubChem.
Compounds with a hit are over-represented: about 3.4% of the library has one in this group of screens.
GPR151 activ: activators of human GPR151, primary screen, cell-based, PathHunter beta-arrestin, luminescence; hit rate 1% among 650,000; activation, % at 11.2 µM; G-protein coupled receptor 151 (Homo sapiens), Q8TDV0; PathHunter beta-arrestin GPR151 cells; AID 1508602, 2020; in the data active = activation above about 4.9%;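 note: 0% = median of compound wells and 100% = cells with positive control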
FBW7 act: FBW7 E3 ligase activators, primary screen, biochemical, AlphaScreen, human. F-box/WD repeat-containing protein 7 (Homo sapiens), Q969H0. AlphaScreen FBW7–phospho-cyclin E peptide binding, activator screen. normalized activity (activation), % at 26.1 µM. hit rate 0.13% among 650,000. AID 1259310, 2017; in the data active = normalized activity above about 1.9%;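 note: purified mutant Fbw7 with reduced substrate affinity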
TEAD-YAP block: TEAD-YAP interaction inhibition, primary screen, TEAD-YAP interaction inhibitor project, luminescence, HEK-TIYL cells; TEAD-Gal4/YAP UAS-luciferase luminescence; inhibition, % at 9.12 µM; hit rate 1.4% among 640,000; in the data active = inhibition above about 32%;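 note: 0% = median of test compound wells and 100% = reference inhibitor wells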
MITF primary: MITF inhibitors, primary screen, biochemical, AlphaScreen, human; Microphthalmia-associated transcription factor (Homo sapiens), O75030; AlphaScreen MITF homodimerization, bead proximity signal; inhibition, % at 2.6 µM; hit rate 0.91% among 650,000; AID 1259374, 2018; in the data active = inhibition above about 50%;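 note: 0% = vehicle wells with protein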
Target sequence (O75030 whole entry, looked up): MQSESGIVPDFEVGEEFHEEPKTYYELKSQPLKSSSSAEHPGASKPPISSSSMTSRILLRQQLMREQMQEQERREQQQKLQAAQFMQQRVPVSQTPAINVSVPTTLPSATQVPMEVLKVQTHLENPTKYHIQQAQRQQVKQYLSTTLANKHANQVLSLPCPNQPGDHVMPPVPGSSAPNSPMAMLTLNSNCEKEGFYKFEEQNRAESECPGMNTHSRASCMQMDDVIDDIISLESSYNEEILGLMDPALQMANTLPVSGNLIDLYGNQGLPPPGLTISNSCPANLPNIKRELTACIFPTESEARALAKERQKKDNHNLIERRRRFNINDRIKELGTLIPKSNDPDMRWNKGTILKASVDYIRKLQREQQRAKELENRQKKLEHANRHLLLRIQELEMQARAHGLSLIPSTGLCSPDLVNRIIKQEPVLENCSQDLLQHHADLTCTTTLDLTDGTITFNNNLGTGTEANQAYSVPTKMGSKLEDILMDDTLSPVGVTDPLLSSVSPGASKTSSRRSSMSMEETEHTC
* marks the source's active call; other numbers are inactive results; . = no result given; ! = not confirmed by another sample.

SMILES	GPR151 activ	FBW7 act	TEAD-YAP block	MITF primary
COc1ccc(N(/C=C2\Sc3ccccc3C2=O)C(=O)c2ccccc2)cc1	-9	0	54*	-4
O=C(c1cscn1)N1C2CCC1CC(c1ccc(F)cc1)C2 (configuration not stated)	0	0	5	8
O=C(NCc1ccccc1)N1CCCC1c1nc(-c2cccnc2)n[nH]1 (configuration not stated)	0	1	3	10
COc1ccc(-n2c(C)cc(C=C3C(=O)NC(=O)NC3=O)c2C)c([N+](=O)[O-])c1	1	0	3	3
O=C(N/C(=C/c1ccccc1F)C(=O)N1CCOCC1)c1ccccc1	1	0	3	0
COC(=O)c1cc(C)nc2c1C(=O)C(=O)C=C2N1CCOCC1	1	0	41*	9
COC(=O)/C=C/CSc1nnc(-c2ccc(Cl)cc2Cl)o1	1	0	91*	13
Cc1cccc(/C=N/Nc2nncc3ccccc23)c1	-6	0	67*	-6
COc1cc(/C=C2\Oc3c(ccc(O)c3CN3CCCC3)C2=O)cc(OC)c1OC	1	0	32*	-1
CCNC(=O)CN(Cc1c(Cl)cccc1Cl)S(=O)(=O)c1ccc(Cl)cc1	-1	0	-15	-8
Cn1ncc2cc(Nc3nccc(-c4cncc(N5CCOCC5)c4)n3)ccc21	0	0	69*	0
CC1=C(C(=O)OC2CCCCC2)C(c2cccnc2)C2=C(CC(c3ccc(Cl)cc3)CC2=O)N1 (configuration not stated)	0	0	38*	-4
O=C(NCC1Cc2cc(Cl)cc(-c3cnccn3)c2O1)c1c(F)cccc1F (configuration not stated)	-1	0	-1	-9
Oc1c(I)cc(I)c2cccnc12	0	0	52*	14
O=C(NCc1ccc(Cl)cc1)C1CCCN(C(=O)N2CCOc3ccccc32)C1 (configuration not stated)	-1	0	-3	-5
CCCc1nc2c(sc3nc4c(cc32)COC(C)(C)C4)c(=O)[nH]1	2	0	8	2
Cn1cc(CN[C@H]2C[C@H]3C(=O)N[C@@H](CO)C(=O)N3C2)c(-c2ccccc2)n1	1	0	-6	-9
CNc1ccccc1C(=O)OCC(=O)Nc1ccc(C#N)cc1	-1	0	-11	-8
O=[N+]([O-])c1cc([N+](=O)[O-])c2cccnc2c1Oc1ccccc1O	-1	-1	-27	68*
Cc1ccc(NC(=O)N2CCCC2C(=O)Nc2ccccc2C)cc1 (configuration not stated)	0	6.3*	0	0
Cc1nc2sccn2c1C(=O)Nc1cccc(OC(F)(F)F)c1	0	1.9*	-5	18
CNC(=O)c1cccnc1Nc1cc(NC(=O)Cc2ccc(OC)cc2)ncc1C(F)(F)F	3	0	70*	-10
COc1ccc(-c2cn3cccnc3n2)cc1NC(=O)COc1ccc(Cl)cc1	-1	1	-29	19
CCOC(=O)C1CCCCN1Cc1ccc(F)cc1F (configuration not stated)	2	0	-2	-3
COc1cccc(-c2cc3nc4c(c(NCc5cccnc5)n3n2)CCC4)c1	-1	0	42*	-1
SMILES	GPR151 activ	FBW7 act	TEAD-YAP block	MITF primary
COC(=O)c1cc2c(cc1NC(=O)c1cccc3c1SCCC3=O)OCO2	0	0	51*	-1
CCOc1ccc(C(=O)c2cc([N+](=O)[O-])ccc2N2CCOCC2)cc1	0	0	60*	9
N#Cc1ccccc1NC(=S)NC(=O)c1ccccc1F	-1	1	-28	12
ClCc1nc2cc3ccccc3cc2[nH]1	0	0	40*	-3
C(=N\Nc1ccc2ccccc2n1)/c1ccc2c(c1)OCCO2	-1	0	80*	3
Cc1ccc(SC(C)C(=O)Nc2ccc(S(=O)(=O)Nc3nccs3)cc2)cc1 (configuration not stated)	-1	0	7	15
O=C(C1CC1)N1CCc2cc(Br)cc(S(=O)(=O)Nc3cccc(F)c3)c21	1	0	42*	11
NC1=NC(=O)/C(=C/c2cc(O)ccc2Cl)S1	-2	1	39*	2
Cc1cc(C)nc(SCC(=O)c2c(-c3ccccc3)[nH]c3ccccc23)n1	-1	0	3	0
CN(C)C(=O)Cn1c(SCC(=O)N2CCCc3ccccc32)nc2ccccc21	0	0	35*	-6
CCN1C(=O)C(O)(CC(=O)c2ccc3c4c(cccc24)CC3)c2ccccc21 (configuration not stated)	0	0	3	10
Oc1c(C(c2ccccn2)N2CCN(c3ccccn3)CC2)ccc2cccnc12 (configuration not stated)	-1	-2	-4	83*
Cc1sc(NC(=O)c2ccc3c(c2)OCO3)c(C(N)=O)c1-c1ccccc1	0	0	90*	-2
O=S(=O)(O)c1cc(I)c(O)c2ncccc12	0	0	0	123*
CCOC(=O)c1[nH]c(C)c(CNc2cccc(F)c2)c1C	1	0	3	-12
CCN1C(=O)c2cccc3c(NC(=O)c4ccc(C)c(C)c4)ccc1c23	0	0	-2	-5
CC(C)S(=O)(=O)/C(Cl)=C(\Cl)C(=O)Nc1ccccc1Cl	-3	0	95*	24
COc1cc(NC(=O)c2ccc(-c3ccc(C(=O)N4CCN(C)CC4)cc3)s2)cc(OC)c1OC	3	0	6	12
O=C1C=CC2=C3c4cc(O)c(O)cc4C[C@@]3(O)COC2=C1	-1	0	5	88*
O=C(CCC(=O)OCC(=O)c1ccc(Br)cc1)Nc1ccc(Oc2ccc(Cl)cc2Cl)cc1	1	0	6	-14
COc1ccc(/C=C(\C#N)c2ccccc2)c(OC)c1	-1	0	32*	-20
Cn1c(SCC(=O)N2CCCC2)nnc1-c1ccccc1O	-1	0	58*	24
COc1ccc(CC(=O)Nc2cc(Nc3ccccc3C(N)=O)c(C(F)(F)F)cn2)cc1	-2	0	98*	-2
Cc1[nH]ccc2c1[nH]c1cc(=O)ccc12	-1	0	37*!	27
O=C1NC(=O)N(c2cccc(Cl)c2)C(=O)/C1=C/c1ccc([N+](=O)[O-])o1	0	0	7	75*
COCCOC(=O)C1=C(C)NC2=C(C(=O)CC(c3ccccc3)C2)C1c1ccc(OCc2ccccc2)cc1 (configuration not stated)	0	3.4*	-10	9
Nc1nc(Nc2ccc(-n3ccnc3)cc2)cc(Nc2ccc3c(c2)OCO3)n1	0	0	-22	2
Cc1cccc(N2CCN(C(=O)CCS(=O)(=O)c3ccc(Cl)cc3)CC2)c1C	0	0	7	16
CCOc1ccc(S(=O)(=O)Nc2ccc3nc(C)n(-c4ccc(F)cc4)c(=O)c3c2)c(OCC)c1	-1	1	50*	25
O=c1c(-c2ccccc2)c(N2CCN(c3ccccc3F)CC2)c1=O	0	0	-8	2
